From PubChem BioAssay
An excerpt weighted towards active compounds, which were near 7% of everything screened.
ADAM17 inh: ADAM17 inhibitors, primary screen, biochemical, QFRET | Disintegrin and metalloproteinase domain-containing protein 17 (Homo sapiens), P78536 | recombinant ADAM17, EDANS/DABCYL FRET peptide cleavage | inhibition, % at 6.95 µM | hit rate 0.83% among 370,000 | AID 720648, 2013;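 active = inhibition above the mean of compounds lying between control limits plus 3 SD, set per campaign, cut at about 8.5% in these data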;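 note: 0% = DMSO-only wells as the low control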
ADAM10 inh: human ADAM10 inhibitors, primary screen, biochemical, QFRET, HTS. Disintegrin and metalloproteinase domain-containing protein 10 (Homo sapiens), O14672. recombinant ADAM10, EDANS/DABCYL FRET peptide cleavage, 3 h. inhibition, % at 7 µM. hit rate 0.62% among 370,000. AID 720582, 2013;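 active = inhibition above a per-campaign cutoff equal to the mean of compounds falling between control-based bounds plus 3 SD, cut at about 20% in these data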;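 note: 0% = DMSO wells while the 100% control is not disclosed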
rCAG RNA binder: binders of r(CAG) RNA repeats, primary screen, biochemical, fluorescence; hit rate 1.3% among 370,000; r(CAG) RNA repeat, TO-PRO-1 dye displacement fluorescence; AID 651821, 2012; inhibition, % at 3 µM;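 active = inhibition above the plate cutoff, the mean of all test compounds on that plate plus 3 SD, cut at about 35% in these data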;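 note: 0% = DMSO alone and 100% = 100 µM mitoxantrone as full dye displacement; higher means more dye released from RNA so lower well fluorescence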
GRIN3A LBD mod: binders of NR3A ligand-binding domain, primary screen, biophysical, differential scanning fluorimetry, uHTS | Glutamate receptor ionotropic, NMDA 3A (GRIN3A) ligand-binding domain | NR3A LBD differential scanning fluorimetry, Tm shift; 0% = protein alone, 100% = glycine-bound protein | Tm shift relative to glycine control, % at 25 µM | hit rate 2.5% among 340,000;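 active = melting temperature shift of at least 10% of the positive control shift, at one fixed dose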
KLK7 zymogen act: proKLK7 zymogen activators, primary screen, biochemical, fluorescence intensity. Kallikrein-7 (Homo sapiens), P49862. purified proKLK7, EDANS-DABCYL substrate fluorescence; 100% is mature enzyme control, 0% vehicle. activation, % at 7 µM. hit rate 0.9% among 370,000. AID 652039, 2013;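 active = activation above the mean of all tested compounds plus 3 SD, computed per campaign excluding outliers beyond control limits, cut at about 13% in these data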
AHR act: AHR activators, primary screen, cell-based, luminescence, luciferase reporter, human | Aryl hydrocarbon receptor (Homo sapiens), P35869 | AHR-responsive luciferase reporter cells | activation, % at 5 µM | hit rate 2.5% among 320,000; in the data active = activation above about 47%;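 note: 0% = vehicle wells and 100% = reference agonist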
rCAG binder conf: small molecules binding CAG repeat RNA – biochemical, fluorescence, confirmation. r(CAG) RNA repeat, TO-PRO-1 dye displacement fluorescence. hit rate 70% among 4,300. shares compounds with rCAG RNA binder. inhibition, % at 3 µM;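 active = inhibition above a per-plate cutoff, the mean inhibition of sample wells plus 3 SD, cut at about 35% in these data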;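 note: loss of TO-PRO-1 fluorescence as compound displaces dye from 1x1 AA loop RNA; 0% = DMSO only wells and 100% = 100 µM mitoxantrone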
dCAG dye counter: displacement of TO-PRO-1 from CAG DNA duplex, counter-screen for rCAG RNA repeat binder project, biochemical, fluorescence, TO-PRO-1 dye, d(CAG) DNA oligo. shares compounds with rCAG RNA binder. d(CAG) DNA oligo TO-PRO-1 dye displacement. inhibition, % at 3 µM. hit rate 94% among 4,300. AID 652068, 2013;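 active = inhibition above its plate's cutoff, the mean test-well inhibition plus 3 SD, cut at about 4.8% in these data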;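 note: 0% = DNA dye mix with DMSO and 100% = 100 µM mitoxantrone; hits displace the dye from DNA and so lower well fluorescence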
dCAG dye DR: inhibitors of DNA CAG/GTC TO-PRO-1 complex, dose response, counter-screen for rCAG RNA repeat binder project, biochemical, fluorescence, TO-PRO-1 dye. DNA CAG/GTC duplex TO-PRO-1 dye displacement fluorescence. hit rate 20% among 250. AID 686960, 2013. IC50, µM. shares compounds with rCAG RNA binder; in the data active = IC50 below about 10 µM
* = called active by the depositor; i = inactive; nt = no result given.

SMILES	ADAM17 inh	ADAM10 inh	rCAG RNA binder	GRIN3A LBD mod	KLK7 zymogen act	AHR act	rCAG binder conf	dCAG dye counter	others
Cc1ccccc1C(=O)Nc1ccc2c(C#N)c3nc4ccccc4nc3n2c1	-34	-99	36*	1	1	9	26	14*
O=C(CSc1nc2c(sc3ccccc32)c(=O)n1CCO)NCc1ccco1	-4	-4	9	0	1	5	nt	nt
C/C(=N\NC(=O)c1cc(O)ccc1O)c1cccc(NC(=O)c2cccc(Cl)c2)c1	-24	-62	45*	2	7	18	22	8.4*
Cc1ccc(CN2CCSc3ccc(C(=O)NC4CCCC4)cc32)cc1	nt	nt	nt	-4	nt	1	nt	nt
CN(C)/C=C(/C#N)C(=O)c1cccc(Oc2ccc(C(C)(C)C)cc2)c1	0	10	50*	-14	0	2	20	6.1*
Cc1cc(-c2n[nH]c(=S)n2N=Cc2ccc(-c3ccccc3)cc2)n[nH]1	-1	0	42*	nt	0	nt	35*	8.9*
COc1ccc2nc(NC(=O)c3ccc(NS(=O)(=O)c4cccs4)cc3)sc2c1	-24	-62	65*	25*	-3	6	66*	29*
CN(C)C(=O)c1ccc(NC(=O)c2cc(-c3ccco3)nc3ccccc23)cc1	-58	-174	16	2	4	nt	nt	nt
CCOc1ccc2nc(NC(=O)Nc3ccccc3)sc2c1	0	-12	50*	35*	0	78*	15	20*
CC1(C(=O)NNC(=O)c2ccc(=O)oc2)CC1Br (stereo not given)	-9	-32	43*	1	-2	9	60*	24*	dCAG dye DR=9.9*
O=C(O)c1ccc(Cl)c(S(=O)(=O)N(Cc2ccccc2)c2ccccc2Cl)c1	1	5	73*	7	0	7	68*	22*
N=c1oc2cc(O)ccc2cc1C(=O)Nc1ccccn1	nt	nt	nt	nt	nt	6	nt	nt
COc1ccc(C2=Nc3ccc(C)cc3C(c3ccccc3)N2CC(=O)NN)cc1 (stereo not given)	-3	-1	-2	-1	0	1	nt	nt
Cc1ccnc(NS(=O)(=O)c2ccc(NC(=O)c3cc(-c4ccc(Br)cc4)nc4ccccc34)cc2)n1	4	2	39*	6	0	4	72*	33*	dCAG dye DR=i
Cc1ccc(/C=C2/SC(=S)N(c3ccc(S(=O)(=O)Nc4nccs4)cc3)C2=O)cc1	-3	11	42*	4	0	-2	82*	49*
CN(C)c1ccc(/C=C(/NC(=O)c2ccccc2)C(=O)N/N=C/c2ccc([N+](=O)[O-])c(O)c2)cc1	4	8	67*	-6	0	-3	62*	26*
O=C(CN(CCc1ccccc1)S(=O)(=O)c1ccc(F)cc1)N1CCOCC1	-1	-7	5	nt	0	nt	nt	nt
